# Sampled rows, rich in hits. Any-hit rate of the full collection: about 3.9%.
# GALC G270D up: galactocerebrosidase G270D activity enhancement, cell-based; P54803; 145M-Twi-hGALC-G270D cells (Twitcher mouse brain line with human GALC G270D), HMU-beta-Gal fluorescence, 48 h; Potency, µM (highest dose often 57.5 µM), hits mostly activators; 45,000 tested, 0.1% active; AID 1159614; also: potency is read from the fitted curve at half-maximal effect; 0% is about no effect; nearly all actives have a fitted effect of over 65% in size
#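 Brain-derived Twitcher mouse 145M-Twi cells stably expressing human GALC-G270D or wild-type GALC, treated live, then residual GALC activity read by fluorescence of HMU-b-Gal substrate (0.1 mM final) in citrate-phosphate buffer pH 5.2 with sodium taurocholate. Signal increase indicates enhancement.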
# NTMT1 inhibitor: blocks human N-terminal methyltransferase 1 activity; NTMT1 MTase-Glo SAH luminescence, purified enzyme; Potency, µM (series often up to 114 µM), for inactives: at the top dose activity change, negative = inhibition, most hits filed as inhibitors; 59,000 tested, 2.5% active; AID 1645870;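 also: potency is read from the fitted curve at half-maximal effect; plate controls were DMSO vehicle for no effect and no enzyme for full effect; nearly all actives have a fitted effect of over 65% in size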
# p53null 39C kill: p53 null cell cytotoxicity, nonpermissive temperature; AID 904; H1299 p53-null (neo) cells, 39C, ATPlite viability, 24 h; Potency, µM (top dose mostly 46.1 µM), inactives show at the highest dose activity, negative = cell killing, usual class: cytotoxic; 55,000 tested, 0.97% active;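 also: potency is read from the fitted curve at half-maximal effect; 0% = DMSO only and -100% = full killing by 100 µM tamoxifen; nearly all actives have a fitted effect of over 50% in size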
#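 H1299 lung cancer cells, p53-null (H1299-neo) or expressing p53 A138V (H1299-p53A138V), were plated overnight at 37C, then exposed to compounds at up to 46 uM for 24 hr at 39C. Viability was read by ATP-based luminescence.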
# FH mod: Identification of activators of human fumarate hydratase by quantitative high-throughput screening | Potency, µM (highest dose often 79.9 µM), for inactives: at the top dose activity change, negative = inhibition, hits mostly inhibitors | FH coupled MDH/diaphorase resazurin fluorescence, 15 min | AID 1347055, 2019 | 54,000 tested, 0.22% active; also: potency is read from the fitted curve at half-maximal effect; % is scaled to controls: 0 for no effect and ±100 for the full control effect; the screen sought activators but most active calls are inhibition curves; nearly all actives have a fitted effect of over 45% in size
# GPR32 ag: activates human resolvin D1 receptor GPR32; 48,000 tested, 2.5% active; CHO-K1 GPR32 beta-arrestin PathHunter luminescence, 90 min; zero percent set by DMSO-only wells; AID 1346428; O75388; activation, % at 76.9 µM;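 active = activation of at least 60% and not above a set upper limit, about 1 call in 100 departs from these limits; inconclusive = activation of 40% to 60%, or above that upper limit; inactive = activation under 40%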; also: 0% is about no effect
# Target sequence (O75388 whole entry, looked up): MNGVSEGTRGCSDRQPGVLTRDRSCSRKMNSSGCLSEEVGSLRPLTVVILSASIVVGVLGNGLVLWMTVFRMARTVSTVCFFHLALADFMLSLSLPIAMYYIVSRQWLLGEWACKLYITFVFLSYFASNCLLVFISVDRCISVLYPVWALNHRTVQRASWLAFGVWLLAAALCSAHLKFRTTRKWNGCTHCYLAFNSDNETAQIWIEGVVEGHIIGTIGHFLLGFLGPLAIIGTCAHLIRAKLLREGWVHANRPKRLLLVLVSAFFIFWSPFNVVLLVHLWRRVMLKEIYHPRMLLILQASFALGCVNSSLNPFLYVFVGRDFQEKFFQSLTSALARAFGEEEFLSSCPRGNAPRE
#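 CHO-K1 cells stably expressing ProLink-tagged GPR32 and Enzyme Activator-tagged beta-arrestin were seeded at 2,500 cells/well overnight, exposed to compounds for 90 min at 37 °C, then read by beta-Gal complementation chemiluminescence after 1 h detection reagent.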
# p53null 32C tox: kills p53 null cells at the permissive temperature | 55,000 tested, 0.62% active | Potency, µM (highest dose often 46.1 µM), for the others: top-dose activity change, negative = cytotoxicity, hits mostly cytotoxic | H1299-neo p53 null cells, ATP luminescence, 24 h, 32C;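 also: potency is read from the fitted curve at half-maximal effect; 0% = DMSO only and -100% = full killing by 100 µM tamoxifen; nearly all actives have a fitted effect of over 55% in size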
#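 AC50 values derive from Hill modelling of qHTS concentration-response data (up to 46 uM) in H1299-neo cells. Cells were treated 24 h at 32C following overnight attachment at 37C; viability was read as cellular ATP.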
# Active calls of the source: *; i = inactive; ? = inconclusive; . = no result shown; ! = repeats disagree; [ ] = remark or other dose. Unless noted, calls follow the shape of the dose curve; as a rule, active = well fitted curve in the direction sought with a large enough effect; inconclusive = small, poorly fitted or top-dose-only effect, or another doubt; inactive = no such curve, though single readings can be large; an effect the other way counts as inactive or inconclusive.
SMILES,GALC G270D up,NTMT1 inhibitor,p53null 39C kill,FH mod,GPR32 ag,p53null 32C tox
CCCCCCCCCCCCCCCC[N+](C)(C)CCN(Cc1ccc(OC)cc1)c1ncccn1,i,25µM*,.,-6%[53.3 µM],-47,.
O=C(N/N=C/c1ccc([N+](=O)[O-])s1)c1ccncc1,.,.,23%[1.84 µM],.,.,.
NS(=O)(=O)c1ccc(CCNc2nccn(-c3cccc(C(F)(F)F)c3)c2=O)cc1,i,7%,3%,14%,63*,-4%
COc1ccc(CNc2ccc(-c3nc4ccccc4[nH]3)cc2)cc1OC,.,-1%[57.5 µM],.,.,.,.
COC(=O)Nc1nc2ccc(S(=O)c3ccccc3)cc2[nH]1 (stereo not drawn),i,5%[57.5 µM],.,-7%[53.3 µM],33,.
CNC1CCC(N(Cc2cccc(-c3ccncc3)c2)C(=O)c2sc3ccccc3c2Cl)CC1 (stereo not drawn),.,35µM*!,.,1%,.,.
CC(O)/C=C/C1(O)C(C)C(O[C@@H]2O[C@H](CO)[C@@H](O)[C@H](O)[C@H]2O)C(O)CC1(C)C (stereo partly drawn),.,10%[29.8 µM],.,-10%[53.3 µM],.,.
Cc1ccc2nc(-c3sc4nc(C)ccc4c3N)[nH]c2c1,.,.,10µM*,.,.,11µM*
Cc1ccccc1C(=O)N1CCC(c2nc3ccccc3s2)CC1,i,10%,-28%,-6%,?,-6%
CC(C)CN(C[C@@H](O)[C@H](Cc1ccccc1)NC(=O)O[C@@H]1CO[C@H]2OCC[C@H]21)S(=O)(=O)c1ccc(N)cc1,.,3%[57.5 µM],.,4%,.,.
OCc1cnc(SCc2cccc(F)c2)n1Cc1ccc(F)cc1,i,-26%,15%,-5%,89*,-8%
CCc1cccc(C)c1Nc1c(-c2cccc(O)c2)nc2cnccn12,i,?,3%,?,?,10%
COCCCNC(=O)c1ccc2c(c1)nc1n2CCCCC1,i,-1%,13µM*,9%,-4,?
Cc1ccccc1C(=O)N1CCc2cc(N3CCC(NC(=O)Cc4ccccc4)C3)ccc21 (stereo not drawn),.,-14%,.,.,.,.
O=C(NCCc1csc(-c2cccnc2)n1)c1cccs1,.,.,-6%,.,.,3%
CCn1c(=N)c(C(=O)NC2CCCCC2)cc2c(=O)n3cccc(C)c3nc21,28µM*,1%,-6%,0%,-2,3%
COc1ccc(-n2ncc3c(NC4CCCC4)ncnc32)cc1,i,-24%,8%,-27%,31,5µM*
COc1cccc(C(=O)Nc2nc3c(s2)CCCC3)c1,i,40µM*,5µM*,-31%,0,13µM*
Cc1ccc(S(=O)(=O)Cc2nc(-c3ccc(C(=O)NCc4ccccc4)cc3)oc2C)cc1,i,5%,29%,5%,77*,3%
C#CCn1c(/C=C/c2ccc(Cl)cc2)nc2ccccc21,i,?,4µM*,-19%,-18,3.2µM*
CCc1ccc(CNC(=O)c2ccc(NC(=O)N3CCSc4ncccc43)cc2)cc1,i,5%,13%,-8%,-6,1%
COc1cccc(/C=C/c2nc(C#N)c(N(C)Cc3ccccc3)o2)c1,25µM*,16%,7%,-14%,20,7%
COc1cc(/C=C/c2nc(C#N)c(N3CCCCCC3)o2)cc(OC)c1OC,i,?,-20%,28µM*,-19,-8%
Cc1ccc(CNc2ncnc3c2cnn3-c2ccc(Cl)cc2)cc1,i,26%,1%,2%,-8,-3%
CC1=CC(=O)CC(C)(C)C1CCC(C)O[C@@H]1O[C@H](CO[C@@H]2OC[C@@H](O)[C@H](O)[C@H]2O)[C@@H](O)[C@H](O)[C@H]1O (stereo partly drawn),.,?,.,-1%[53.3 µM],.,.
COc1cc(NC(=O)Cn2ccn(-c3cc(C)cc(C)c3)c(=O)c2=O)cc(OC)c1,i,2%,-21%,1%,-1,-11%
CNc1nnc(-c2ccc(N(C)C)cc2)s1,.,.,7.9µM*,.,.,8.9µM*
CC(=O)OC/C(=C/C(=O)O)CC[C@@H]1C(C)=CC(=O)[C@@H]2C(C)(C)CCC[C@@]12C,.,3%[29.8 µM],.,0%[53.3 µM],.,.

# Bioassay records (PubChem)
